Test results: the supplement of paper PMC11732987, “Enantioselective OTUD7B fragment discovery through chemoproteomics screening and high-throughput optimisation” (Communications Chemistry, 2025)

What was measured:
Experiment in all cases: log2 ratio of Biotin-Ahx-Ub-VS probe labelling (fragment/DMSO); higher = less target engagement (more negative = stronger competition), active = hit call of the paper (q ≤ 0.05, log2 ratio ≤ -1)
Details in all cases: compound concentration: 200 uM; treatment time: 3 h
USP34 = USP34 (UniProt Q70CQ2)
How it was run: (§1)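 Average log2 ratios of fragment over vehicle were obtained by unpaired t-test from global-median-normalised Spectronaut label-free quantities. Proteins with ≥2 unique peptides were included. HEK293T lysate (495 µg per sample) was treated in triplicate with fragment at 200 µM or vehicle for 3 h, then with Biotin-Ahx-Ub-VS at 0.5 µM final for 1 h, and labelled DUBs were NeutrAvidin-enriched and run by diaPASEF LC-MS/MS.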

USP36 = biological target: T1, USP36 (UniProt Q9P275)
T1 sequence (whole entry): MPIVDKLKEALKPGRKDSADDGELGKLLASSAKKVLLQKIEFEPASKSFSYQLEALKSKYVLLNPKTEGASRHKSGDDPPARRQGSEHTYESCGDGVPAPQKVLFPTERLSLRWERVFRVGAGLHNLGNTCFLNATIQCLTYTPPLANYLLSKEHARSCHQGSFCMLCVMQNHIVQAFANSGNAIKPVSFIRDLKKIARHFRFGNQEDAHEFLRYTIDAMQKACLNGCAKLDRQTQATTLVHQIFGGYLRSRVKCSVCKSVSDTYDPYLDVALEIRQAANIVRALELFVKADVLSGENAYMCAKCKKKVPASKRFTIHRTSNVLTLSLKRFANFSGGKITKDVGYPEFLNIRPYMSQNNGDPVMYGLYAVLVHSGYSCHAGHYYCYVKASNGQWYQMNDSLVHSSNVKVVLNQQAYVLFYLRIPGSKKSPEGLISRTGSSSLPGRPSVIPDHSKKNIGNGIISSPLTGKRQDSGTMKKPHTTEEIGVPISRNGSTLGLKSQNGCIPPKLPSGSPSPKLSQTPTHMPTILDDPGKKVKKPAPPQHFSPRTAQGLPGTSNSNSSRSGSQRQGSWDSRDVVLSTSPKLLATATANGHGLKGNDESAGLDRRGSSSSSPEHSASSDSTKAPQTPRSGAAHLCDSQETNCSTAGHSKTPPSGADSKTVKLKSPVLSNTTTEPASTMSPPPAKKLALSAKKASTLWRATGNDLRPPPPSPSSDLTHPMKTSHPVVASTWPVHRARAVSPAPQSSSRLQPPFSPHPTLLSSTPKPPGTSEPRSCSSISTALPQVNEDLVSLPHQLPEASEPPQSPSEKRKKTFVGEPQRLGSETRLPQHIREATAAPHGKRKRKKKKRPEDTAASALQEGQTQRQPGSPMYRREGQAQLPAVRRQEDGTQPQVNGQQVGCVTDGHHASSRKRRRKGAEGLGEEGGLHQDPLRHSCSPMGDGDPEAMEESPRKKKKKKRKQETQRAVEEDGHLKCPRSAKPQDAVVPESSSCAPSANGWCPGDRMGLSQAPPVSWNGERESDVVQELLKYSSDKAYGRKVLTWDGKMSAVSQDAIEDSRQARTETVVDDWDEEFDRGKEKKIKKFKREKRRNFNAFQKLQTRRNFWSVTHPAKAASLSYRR
How it was run: as §1

USP38 = biological target: T2, USP38 (UniProt Q8NB14)
T2 sequence (whole entry): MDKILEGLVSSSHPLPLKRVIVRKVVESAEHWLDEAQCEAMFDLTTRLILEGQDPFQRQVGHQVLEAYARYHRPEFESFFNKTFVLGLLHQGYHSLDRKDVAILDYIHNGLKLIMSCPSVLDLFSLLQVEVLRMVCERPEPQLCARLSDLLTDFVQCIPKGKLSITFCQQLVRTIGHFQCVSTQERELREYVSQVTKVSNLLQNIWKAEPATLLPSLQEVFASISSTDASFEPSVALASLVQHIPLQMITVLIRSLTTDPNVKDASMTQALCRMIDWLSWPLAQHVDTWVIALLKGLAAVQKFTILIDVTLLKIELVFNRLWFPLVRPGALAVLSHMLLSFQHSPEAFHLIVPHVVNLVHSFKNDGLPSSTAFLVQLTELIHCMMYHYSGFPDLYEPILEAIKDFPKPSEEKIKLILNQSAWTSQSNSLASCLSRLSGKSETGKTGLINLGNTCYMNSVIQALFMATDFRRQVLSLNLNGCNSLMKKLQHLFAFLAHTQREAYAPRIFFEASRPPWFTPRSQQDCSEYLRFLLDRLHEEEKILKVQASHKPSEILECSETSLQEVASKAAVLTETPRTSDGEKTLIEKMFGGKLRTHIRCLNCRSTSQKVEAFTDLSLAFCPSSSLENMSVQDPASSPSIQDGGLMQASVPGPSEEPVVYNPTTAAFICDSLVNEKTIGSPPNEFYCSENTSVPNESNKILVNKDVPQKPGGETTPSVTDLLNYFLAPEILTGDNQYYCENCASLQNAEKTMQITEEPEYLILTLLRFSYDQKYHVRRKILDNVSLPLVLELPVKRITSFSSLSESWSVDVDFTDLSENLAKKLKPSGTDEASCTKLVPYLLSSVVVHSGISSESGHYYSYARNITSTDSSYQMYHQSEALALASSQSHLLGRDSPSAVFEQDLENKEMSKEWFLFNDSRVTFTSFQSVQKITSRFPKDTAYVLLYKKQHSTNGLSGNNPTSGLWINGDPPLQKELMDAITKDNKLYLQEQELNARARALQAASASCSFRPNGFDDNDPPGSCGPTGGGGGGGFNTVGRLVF
How it was run: as §1

USP39 = biological target: T3, USP39 (UniProt Q53GS9)
T3 sequence (whole entry): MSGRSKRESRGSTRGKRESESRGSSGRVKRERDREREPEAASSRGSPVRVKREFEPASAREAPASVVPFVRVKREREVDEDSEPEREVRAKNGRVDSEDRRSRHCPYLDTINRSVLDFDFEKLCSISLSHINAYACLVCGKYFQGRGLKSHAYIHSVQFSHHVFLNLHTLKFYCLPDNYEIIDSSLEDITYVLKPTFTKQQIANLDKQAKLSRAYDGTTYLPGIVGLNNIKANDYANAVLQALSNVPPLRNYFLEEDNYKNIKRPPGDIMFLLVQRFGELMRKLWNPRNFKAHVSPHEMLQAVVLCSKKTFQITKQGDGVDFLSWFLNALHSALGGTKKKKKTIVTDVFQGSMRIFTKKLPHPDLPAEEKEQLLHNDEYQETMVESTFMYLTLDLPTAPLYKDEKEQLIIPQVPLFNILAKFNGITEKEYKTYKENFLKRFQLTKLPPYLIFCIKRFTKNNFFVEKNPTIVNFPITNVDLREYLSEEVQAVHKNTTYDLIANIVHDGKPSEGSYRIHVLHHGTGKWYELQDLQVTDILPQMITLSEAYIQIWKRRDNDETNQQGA
How it was run: as §1

USP4 = biological target: T4, USP4 (UniProt Q13107)
T4 sequence (whole entry): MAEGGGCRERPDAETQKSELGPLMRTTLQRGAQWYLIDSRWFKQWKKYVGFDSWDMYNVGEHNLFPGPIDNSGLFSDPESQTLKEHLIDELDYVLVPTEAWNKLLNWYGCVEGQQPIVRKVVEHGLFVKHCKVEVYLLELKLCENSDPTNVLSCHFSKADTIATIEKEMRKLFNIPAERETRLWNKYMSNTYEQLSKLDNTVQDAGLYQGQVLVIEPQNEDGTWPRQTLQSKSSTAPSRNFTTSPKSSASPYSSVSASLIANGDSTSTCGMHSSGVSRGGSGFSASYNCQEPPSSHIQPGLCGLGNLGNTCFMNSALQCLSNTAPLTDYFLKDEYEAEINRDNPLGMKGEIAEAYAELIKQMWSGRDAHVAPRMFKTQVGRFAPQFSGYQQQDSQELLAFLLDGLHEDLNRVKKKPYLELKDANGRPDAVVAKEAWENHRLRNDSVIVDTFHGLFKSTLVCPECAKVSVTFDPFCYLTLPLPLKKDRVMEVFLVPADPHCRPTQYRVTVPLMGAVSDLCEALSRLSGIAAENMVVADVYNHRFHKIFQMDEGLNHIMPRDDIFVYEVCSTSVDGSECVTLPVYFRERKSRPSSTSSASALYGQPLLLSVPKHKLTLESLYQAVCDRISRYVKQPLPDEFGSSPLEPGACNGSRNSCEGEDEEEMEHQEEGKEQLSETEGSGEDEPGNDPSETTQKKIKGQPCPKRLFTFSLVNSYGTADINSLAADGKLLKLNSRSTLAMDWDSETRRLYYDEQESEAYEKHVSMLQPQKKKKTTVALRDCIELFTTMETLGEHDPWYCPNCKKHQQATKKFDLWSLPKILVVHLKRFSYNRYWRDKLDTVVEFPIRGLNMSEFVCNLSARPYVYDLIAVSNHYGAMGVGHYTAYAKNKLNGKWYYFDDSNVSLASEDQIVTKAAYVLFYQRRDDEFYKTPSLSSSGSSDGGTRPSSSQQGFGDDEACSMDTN
How it was run: as §1

Measured: log2 ratio of Biotin-Ahx-Ub-VS probe labelling

Chain of USP34 (Q70CQ2 whole entry, the tested form may be a part): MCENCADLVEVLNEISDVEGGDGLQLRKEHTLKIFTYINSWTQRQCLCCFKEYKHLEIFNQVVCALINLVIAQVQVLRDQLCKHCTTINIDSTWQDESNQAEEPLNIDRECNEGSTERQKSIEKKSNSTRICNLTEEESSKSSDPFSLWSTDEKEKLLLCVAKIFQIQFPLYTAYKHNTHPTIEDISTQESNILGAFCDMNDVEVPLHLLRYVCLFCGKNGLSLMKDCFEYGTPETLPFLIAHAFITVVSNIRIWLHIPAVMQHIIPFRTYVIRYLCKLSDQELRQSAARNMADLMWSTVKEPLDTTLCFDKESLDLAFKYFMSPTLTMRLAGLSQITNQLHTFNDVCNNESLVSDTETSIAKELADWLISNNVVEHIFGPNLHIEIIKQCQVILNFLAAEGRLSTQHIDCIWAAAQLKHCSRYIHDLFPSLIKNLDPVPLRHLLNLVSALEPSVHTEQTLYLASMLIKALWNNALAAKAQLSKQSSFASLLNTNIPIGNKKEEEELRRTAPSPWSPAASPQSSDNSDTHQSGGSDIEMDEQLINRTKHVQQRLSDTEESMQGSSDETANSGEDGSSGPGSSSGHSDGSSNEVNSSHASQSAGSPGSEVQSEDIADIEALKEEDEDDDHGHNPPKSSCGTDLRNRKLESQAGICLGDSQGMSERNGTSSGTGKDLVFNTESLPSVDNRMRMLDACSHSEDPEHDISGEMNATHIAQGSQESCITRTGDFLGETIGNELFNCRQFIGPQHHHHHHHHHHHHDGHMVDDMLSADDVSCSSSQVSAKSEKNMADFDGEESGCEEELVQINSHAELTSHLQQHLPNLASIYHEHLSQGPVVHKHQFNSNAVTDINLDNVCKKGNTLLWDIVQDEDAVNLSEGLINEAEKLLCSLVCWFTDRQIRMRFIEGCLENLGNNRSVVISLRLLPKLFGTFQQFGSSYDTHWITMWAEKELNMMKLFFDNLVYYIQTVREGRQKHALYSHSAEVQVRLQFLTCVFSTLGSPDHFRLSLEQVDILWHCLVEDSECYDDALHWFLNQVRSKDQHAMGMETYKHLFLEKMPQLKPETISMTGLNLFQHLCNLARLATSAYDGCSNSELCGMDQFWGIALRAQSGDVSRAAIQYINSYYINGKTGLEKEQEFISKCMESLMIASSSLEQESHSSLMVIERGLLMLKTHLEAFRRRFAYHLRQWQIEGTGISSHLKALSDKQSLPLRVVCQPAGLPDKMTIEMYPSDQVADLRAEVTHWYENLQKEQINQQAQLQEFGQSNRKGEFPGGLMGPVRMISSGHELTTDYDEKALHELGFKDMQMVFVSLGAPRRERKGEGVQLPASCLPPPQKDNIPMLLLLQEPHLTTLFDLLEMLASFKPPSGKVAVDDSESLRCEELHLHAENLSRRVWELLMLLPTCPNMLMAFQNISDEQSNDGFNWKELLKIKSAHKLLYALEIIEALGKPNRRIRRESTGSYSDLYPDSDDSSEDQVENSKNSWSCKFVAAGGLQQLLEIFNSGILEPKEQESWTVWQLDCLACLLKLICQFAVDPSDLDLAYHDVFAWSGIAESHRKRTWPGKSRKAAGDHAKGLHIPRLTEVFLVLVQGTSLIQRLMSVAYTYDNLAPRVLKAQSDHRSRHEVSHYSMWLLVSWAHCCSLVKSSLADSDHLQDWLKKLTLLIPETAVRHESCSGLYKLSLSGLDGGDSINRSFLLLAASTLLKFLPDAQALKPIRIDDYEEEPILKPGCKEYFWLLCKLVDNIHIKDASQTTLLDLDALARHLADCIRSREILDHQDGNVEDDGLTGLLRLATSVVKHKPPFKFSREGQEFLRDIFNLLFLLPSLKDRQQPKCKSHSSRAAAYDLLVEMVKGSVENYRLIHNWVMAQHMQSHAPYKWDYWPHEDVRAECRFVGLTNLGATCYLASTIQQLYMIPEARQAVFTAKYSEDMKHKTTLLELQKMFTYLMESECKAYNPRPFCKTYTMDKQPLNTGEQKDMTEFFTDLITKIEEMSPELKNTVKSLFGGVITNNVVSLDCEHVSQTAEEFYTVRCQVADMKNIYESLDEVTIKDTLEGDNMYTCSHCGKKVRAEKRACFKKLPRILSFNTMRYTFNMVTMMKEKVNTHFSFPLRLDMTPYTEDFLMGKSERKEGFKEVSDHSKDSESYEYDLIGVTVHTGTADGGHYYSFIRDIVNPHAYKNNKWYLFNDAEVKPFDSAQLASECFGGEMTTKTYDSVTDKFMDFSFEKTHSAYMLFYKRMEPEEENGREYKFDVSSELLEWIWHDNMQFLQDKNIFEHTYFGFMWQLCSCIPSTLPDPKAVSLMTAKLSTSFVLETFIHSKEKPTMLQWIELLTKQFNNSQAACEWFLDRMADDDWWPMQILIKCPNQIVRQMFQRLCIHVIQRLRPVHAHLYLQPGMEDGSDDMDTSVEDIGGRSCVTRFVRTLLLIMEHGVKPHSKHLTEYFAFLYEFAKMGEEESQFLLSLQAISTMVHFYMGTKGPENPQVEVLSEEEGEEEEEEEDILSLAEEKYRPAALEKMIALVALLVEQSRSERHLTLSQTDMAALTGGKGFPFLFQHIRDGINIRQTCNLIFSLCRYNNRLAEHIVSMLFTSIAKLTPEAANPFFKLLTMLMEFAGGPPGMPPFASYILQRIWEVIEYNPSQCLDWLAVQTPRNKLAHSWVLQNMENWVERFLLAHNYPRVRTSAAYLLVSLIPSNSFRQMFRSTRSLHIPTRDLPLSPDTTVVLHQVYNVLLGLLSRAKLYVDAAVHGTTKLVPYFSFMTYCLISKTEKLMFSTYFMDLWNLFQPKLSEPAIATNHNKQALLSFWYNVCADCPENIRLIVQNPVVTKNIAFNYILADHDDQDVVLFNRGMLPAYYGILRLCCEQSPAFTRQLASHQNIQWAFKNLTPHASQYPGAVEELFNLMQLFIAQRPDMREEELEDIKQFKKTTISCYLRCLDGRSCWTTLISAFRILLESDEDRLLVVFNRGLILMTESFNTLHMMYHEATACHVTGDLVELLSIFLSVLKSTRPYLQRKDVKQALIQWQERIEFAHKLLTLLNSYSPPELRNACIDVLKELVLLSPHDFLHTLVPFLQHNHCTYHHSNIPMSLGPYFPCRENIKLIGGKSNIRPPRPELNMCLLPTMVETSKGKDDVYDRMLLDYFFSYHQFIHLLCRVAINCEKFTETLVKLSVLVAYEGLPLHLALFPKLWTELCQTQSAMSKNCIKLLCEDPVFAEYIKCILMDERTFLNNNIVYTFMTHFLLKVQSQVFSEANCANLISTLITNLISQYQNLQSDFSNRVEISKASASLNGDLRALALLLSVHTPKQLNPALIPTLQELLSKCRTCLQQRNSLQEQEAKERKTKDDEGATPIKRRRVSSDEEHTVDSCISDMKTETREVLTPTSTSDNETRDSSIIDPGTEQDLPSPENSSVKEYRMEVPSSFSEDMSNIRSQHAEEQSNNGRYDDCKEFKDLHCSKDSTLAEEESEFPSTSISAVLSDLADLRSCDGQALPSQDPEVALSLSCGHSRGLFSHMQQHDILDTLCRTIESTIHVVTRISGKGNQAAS

Cc1cccnc1NC(=O)C1CCN(C(=O)CCl)CC1.Cl
inactive: USP34 -0.124 | USP36 -0.102 | USP38 -0.157 | USP39 0.0484 | USP4 0.0404
